From PubChem BioAssay (NCATS)
Several values for one entry are separate records, joined by “and”; a condition that tells them apart may be missing. Equal values may be shown once. Inconclusive results are not listed. A number with no mark means an inactive call. Activity calls are given as the source filed them. The call rests on the fitted dose curve; in most records, active means well fitted curve in the direction sought with a large enough effect; inconclusive means small, poorly fitted or top-dose-only effect, or another doubt; inactive means no such curve, though single readings can be large; an effect the other way counts as inactive or inconclusive.

What was measured:
[1] = Viability qHTS for spleen associated tyrosine kinase inhibitor (SYKi) naive MV4-11 cells (AID 1963823); conditions: MV4-11 AML viability, CellTiter-Glo luminescence, 72 h; series mostly up to 45 µM; further: nearly all actives have a fitted effect of over 40% in size
In short: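 Read-out: CellTiter-Glo luminescence. Exposure: 72 hr, 37 C, 5% CO2, 95% humidity. Cells: MV4-11 without SYK inhibitor history, 500/well, qHTS format.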

[2] = Viability qHTS for spleen associated tyrosine kinase inhibitor (SYKi) drug resistant MV4-11 cells (AID 1963824); conditions: SYKi-resistant MV4-11 viability, CellTiter-Glo, 72 h; series mostly up to 45 µM; further: nearly all actives have a fitted effect of over 35% in size
In short: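 CellTiter-Glo luminescence, read 10 min after reagent addition, reports viability after a 72 hr compound exposure. Cells are an MV4-11 line made resistant to SYK inhibition, seeded at 500 per well onto compound-containing plates.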

[3] = Quantitative highthroughput screen to assess conditional lethalithy of NOMO1 cells grown in RPMI1640 with untreated serum (RPMI+s) (AID 1963876); conditions: NOMO1 AML cells in RPMI+serum, CellTiter-Glo viability, 48 h; series mostly up to 45.8 µM; further: nearly all actives have a fitted effect of over 35% in size;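 on Viability: 100% = DMSO wells and 0% = empty wells without cells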
In short: (§1)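 Each medium arm—HPLM with 10% dialyzed FBS, or RPMI1640 with 5 mM glucose and 10% untreated or dialyzed FBS—was screened against an 11-point, 3-fold compound titration for 48 h at 37 °C, with CellTiter-Glo luminescence as endpoint.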

[4] = Quantitative highthroughput screen to assess conditional lethalithy of NOMO1 cells grown in RPMI1640 with dialyzed fetal bovine serum (RPMI+ds) (AID 1963877); conditions: NOMO1 in RPMI+dialyzed FBS viability, ATP luminescence, 48 h; series mostly up to 45.8 µM; further: nearly all actives have a fitted effect of over 30% in size;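 on Viability: 100% = DMSO control wells and 0% = empty wells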
In short: as §1

[5] = Quantitative highthroughput screen to assess conditional lethalithy of NOMO1 cells grown in Human Plasma-Like Medium with dialyzed fetal bovine serum (HPLM+ds) (AID 1963878); conditions: NOMO1 AML cells in HPLM+ds, CellTiter-Glo viability, 48 h; series mostly up to 45.8 µM; further: nearly all actives have a fitted effect of over 35% in size;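 on Viability: 100% = DMSO wells and 0% = empty wells on each plate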
In short: as §1

[6] = Quantitative highthroughput screen to assess conditional lethalithy of P12 Ichikawa cells grown in Human Plasma-Like Medium with dialyzed fetal bovine serum (HPLM+ds) (AID 1963879); conditions: ATP luminescence, 48 h; Potency: viability; series mostly up to 45.8 µM; further: nearly all actives have a fitted effect of over 35% in size
In short: as §1

[7] = Quantitative highthroughput screen to assess conditional lethalithy of P12 Ichikawa cells grown in RPMI1640 with dialyzed fetal bovine serum (RPMI+ds) (AID 1963880); conditions: ATP luminescence, 48 h; Potency: P12-Ichikawa viability; series mostly up to 45.8 µM; further: nearly all actives have a fitted effect of over 35% in size;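 on Viability: 100% = DMSO wells and 0% = empty wells on each plate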
In short: as §1

[8] = Quantitative highthroughput screen to assess conditional lethalithy of P12 Ichikawa cells grown in RPMI1640 with untreated serum (RPMI+s) (AID 1963881); conditions: ATP luminescence, 48 h; Potency: viability; series mostly up to 45.8 µM; further: nearly all actives have a fitted effect of over 35% in size;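 on Viability: 100% = DMSO wells and 0% = empty wells without cells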
In short: as §1

[9] = Quantitative highthroughput screen to assess conditional lethalithy of SEM cells grown in Human Plasma-Like Medium with dialyzed fetal bovine serum (HPLM+ds) (AID 1963882); conditions: SEM B-ALL cells in HPLM+ds, CellTiter-Glo viability, 48 h; series mostly up to 45.8 µM; further: nearly all actives have a fitted effect of over 35% in size
In short: as §1

[10] = Quantitative highthroughput screen to assess conditional lethalithy of SEM cells grown in RPMI1640 with unreated serum (RPMI+s) (AID 1963883); conditions: SEM B-ALL cells, CellTiter-Glo viability, 48 h; series mostly up to 45.8 µM; further: nearly all actives have a fitted effect of over 35% in size;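 on Viability: 100% = DMSO wells and 0% = empty wells without cells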
In short: as §1

[11] = Quantitative highthroughput screen to assess conditional lethalithy of SEM cells grown in RPMI1640 with dialyzed fetal bovine serum (RPMI+ds) (AID 1963884); conditions: SEM B-ALL cells, RPMI+dialyzed FBS, CellTiter-Glo viability, 48 h; series mostly up to 45.8 µM; further: nearly all actives have a fitted effect of over 35% in size;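 on Viability: 100% = DMSO control wells and 0% = empty wells without cells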
In short: as §1

[12] = Cellular viability qHTS for adrenocortical cancer (ACC) cell line SW-13 (AID 1963989); conditions: SW-13 ACC cells viability, CellTiter-Glo, 48 h; activity (max response): stronger effect = lower value; further: nearly all actives have a fitted effect of over 65% in size;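 on activity (max response): cells grown in serum-free medium with ITS supplement; on the % scale 0 is the no-effect control and ±100 the full control effect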
In short: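 48 h treatment, SW-13 in ITS/DMEM serum-free; doses up to 46 uM; readout CellTiter-Glo luminescence; curve fit four-parameter logistic.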

[13] = Cellular viability qHTS for adrenocortical cancer (ACC) cell line NCI-H295R (AID 1963990); conditions: CellTiter-Glo ATP luminescence, 48 h; series mostly up to 46.1 µM; further: nearly all actives have a fitted effect of over 60% in size
In short: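 Compound titrations (up to 46 uM final) are applied to NCI-H295R cultures for 48 h at 37C. Viable cell number is estimated by CellTiter-Glo signal, normalised to DMSO and doxorubicin controls.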
Potency means the concentration at half of the fitted maximal effect.

SMILES | Potency [1] | Potency [2] | Potency [3] | Potency [4] | Potency [5] | Potency [6] | Potency [7] | Potency [8] | Potency [9] | Potency [10] | Potency [11] | activity (max response) [12] | Potency [13] | Potency [12]
CC(C)C[C@H](NC(=O)[C@H](CCc1ccccc1)NC(=O)CN1CCOCC1)C(=O)N[C@@H](Cc1ccccc1)C(=O)N[C@@H](CC(C)C)C(=O)[C@@]1(C)CO1 | 0.003 µM (active) | 10.6 nM (active) and 4.7 nM (active) | 0.0372 µM (active) | 0.0372 µM (active) | 0.0372 µM (active) | 0.0332 µM (active) | 0.0235 µM (active) | 0.0209 µM (active) | 0.0132 µM (active) | 0.0083 µM (active) | 0.0132 µM (active) |  |  | 
NC(=O)c1noc([C@H](CCCC2CCCCC2)CC(=O)NO)n1 | 8.2 µM (active) | 4.17 µM (active) | 16.6 µM (active) | 23.5 µM (active) | 18.7 µM (active) | 23.5 µM (active) | 18.7 µM (active) | 18.7 µM (active) | 18.7 µM (active) | 16.6 µM (active) | 18.7 µM (active) |  |  | 
NCCS(=O)(=O)O | inactive | inactive | inactive | inactive | inactive | inactive | inactive | inactive | inactive | inactive | inactive | 6.15% and -3.63% | inactive | 
CCCOc1ccc(C(=O)OCCN(CC)CC)cc1N | inactive | inactive | inactive | inactive | inactive | inactive | inactive | inactive | inactive | inactive | inactive | -2.3% and -19.7% | inactive | 
C=CC(=O)Nc1ccc2ncnc(Nc3ccc(OCc4cccc(F)c4)c(Cl)c3)c2c1 | 5.8 µM (active) and 5.9 µM (active) | 2.31 µM (active) and 4.68 µM (active) | 2.64 µM (active) | 3.32 µM (active) | 2.35 µM (active) | 7.43 µM (active) | 7.43 µM (active) | 7.43 µM (active) | 7.43 µM (active) | 7.43 µM (active) | 8.33 µM (active) |  | 6.31 µM (active) | 0.631 µM (active)
CN(C1CCc2c(c3ccccc3n2CC(=O)O)C1)S(=O)(=O)c1ccc(F)cc1 (stereo not given) | inactive | inactive | 7.43 µM (active) | 7.43 µM (active) | 5.9 µM (active) | 8.33 µM (active) | 14.8 µM (active) | 9.35 µM (active) | inactive |  |  |  |  | 
CC(C)[C@H](CO)Nc1nc(Nc2cccc(Cl)c2)c2ncn(C(C)C)c2n1 | 2.59 µM (active) | 3.32 µM (active) | 2.09 µM (active) | 2.35 µM (active) | 0.743 µM (active) | 4.18 µM (active) | 5.9 µM (active) | 8.33 µM (active) | 1.32 µM (active) | 0.372 µM (active) | 0.418 µM (active) |  | 20 µM (active) | 22.4 µM (active)
CC[C@@]1(O)C(=O)OCc2c1cc1n(c2=O)Cc2cc3c(CN(C)C)c(O)ccc3nc2-1 | 59.6 nM (active) and 58 nM (active) | 0.0332 µM (active) | 0.526 µM (active) | 0.526 µM (active) | 0.332 µM (active) | 0.105 µM (active) | 0.0743 µM (active) | 0.0743 µM (active) | 0.166 µM (active) | 0.0935 µM (active) | 0.105 µM (active) |  |  | 0.562 µM (active)
CC(C)[C@H](N)C(=O)OCCOCn1cnc2c(=O)[nH]c(N)nc21 | 5.9 µM (active) | inactive | inactive | inactive | inactive | inactive | inactive | inactive | inactive | inactive | inactive | -3.62% and -11.6% | inactive | 
c1ccc2c(CCNc3ccc(Nc4ccncc4)cc3)c[nH]c2c1 | 1.16 µM (active) and 525 nM (active) | 731 nM (active) and 590 nM (active) | 16.6 µM (active) | 18.7 µM (active) | 14.8 µM (active) | 23.5 µM (active) | 20.9 µM (active) | 16.6 µM (active) | 0.935 µM (active) | 0.372 µM (active) | 0.833 µM (active) |  | 3.55 µM (active) | 1.58 µM (active)
COc1cc2c(cc1OC)CC(=O)N(CCCN(C)C[C@H]1Cc3cc(OC)c(OC)cc31)CC2 | inactive | inactive | inactive | inactive | inactive | inactive | inactive | inactive | inactive | inactive | inactive | 10.3% | inactive | 
CCCCCCCCCCCCCCCCCCCCCCO | inactive | inactive | inactive | inactive | inactive | inactive | inactive | inactive | inactive | inactive | inactive | -13.9% | inactive | 
COCCCOc1cc(C[C@@H](C[C@H](N)[C@@H](O)C[C@H](C(=O)NCC(C)(C)C(N)=O)C(C)C)C(C)C)ccc1OC | inactive | 168 nM (active) and 5.9 µM (active) | inactive | inactive | inactive | inactive | inactive | inactive | inactive | inactive | inactive | 6.05% | inactive | 
